Test results published in the supplement of paper PMC7411054.
Structures can show the parent of a compound that is named as a salt.

What was measured:
Conditions in all cases: treatment time: 24 h
A549-ACTB-RAB5A [1] = test: lowest phenotypically active concentration; higher = less potent
Method in brief: (§1)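 After 24 h at 0.3, 1, 3 or 9 µM, with four wells per treatment, fifteen gene-edited A549, HepG2 and WPMY1 reporter lines carrying BFP, GFP and RFP/FusionRed were imaged live. Each well's live-cell features were expressed relative to solvent control wells. Deviation required ≥3 of 4 wells past the 95th percentile of control Euclidean distances, and reproducibility a median replicate Pearson correlation over the 95th percentile of non-replicates. Phenotypic activity rested on both.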

A549-CANX-COX4 [2] = test: as above
Method in brief: as §1

A549-GM130-SQSTM1 [3] = test: as above
Method in brief: as §1

A549-TP53BP1-CLTA [4] = test: as above
Method in brief: as §1

A549-TUBA1B-RELA [5] = test: as above
Method in brief: as §1

HepG2-GM130-SQSTM1 [6] = test: as above
Method in brief: as §1

A549-ACTB-RAB5A [7] = test: phenotypically active (imaging signature differs from DMSO and reproducible) at any of 0.3-9 uM (binary (1 = active, 0 = inactive)); higher = active
Method in brief: as §1

A549-CANX-COX4 [8] = test: as above
Method in brief: as §1

A549-GM130-SQSTM1 [9] = test: as above
Method in brief: as §1

A549-TP53BP1-CLTA [10] = test: as above
Method in brief: as §1

A549-TUBA1B-RELA [11] = test: as above
Method in brief: as §1

HepG2-ACTB-RAB5A = test: as above
Method in brief: as §1

HepG2-CANX-COX4 = test: as above
Method in brief: as §1

HepG2-GM130-SQSTM1 [12] = test: as above
Method in brief: as §1

HepG2-TP53BP1-CLTA = test: as above
Method in brief: as §1

HepG2-TUBA1B-RELA = test: as above
Method in brief: as §1

WPMY1-CANX-COX4 = test: as above
Method in brief: as §1

WPMY1-GM130-SQSTM1 = test: as above
Method in brief: as §1

WPMY1-TP53BP1-CLTA = test: as above
Method in brief: as §1

WPMY1-TUBA1B-RELA = test: as above
Method in brief: as §1

SMILES	lowest phenotypically active concentration (A549-ACTB-RAB5A [1]) [µM]	lowest phenotypically active concentration (A549-CANX-COX4 [2]) [µM]	lowest phenotypically active concentration (A549-GM130-SQSTM1 [3]) [µM]	lowest phenotypically active concentration (A549-TP53BP1-CLTA [4]) [µM]	lowest phenotypically active concentration (A549-TUBA1B-RELA [5]) [µM]	lowest phenotypically active concentration (HepG2-GM130-SQSTM1 [6]) [µM]	phenotypically active (A549-ACTB-RAB5A [7])	phenotypically active (A549-CANX-COX4 [8])	phenotypically active (A549-GM130-SQSTM1 [9])	phenotypically active (A549-TP53BP1-CLTA [10])	phenotypically active (A549-TUBA1B-RELA [11])	phenotypically active (HepG2-ACTB-RAB5A)	phenotypically active (HepG2-CANX-COX4)	phenotypically active (HepG2-GM130-SQSTM1 [12])	phenotypically active (HepG2-TP53BP1-CLTA)	phenotypically active (HepG2-TUBA1B-RELA)	phenotypically active (WPMY1-CANX-COX4)	phenotypically active (WPMY1-GM130-SQSTM1)	phenotypically active (WPMY1-TP53BP1-CLTA)	phenotypically active (WPMY1-TUBA1B-RELA)
C=C1CN(Cc2ccc(C(=O)Nc3ccccc3N)cc2)C(=O)c2ccccc21	≤ 0.3	≤ 0.3	≤ 0.3	≤ 0.3	1	1	1 (active)	1 (active)	1 (active)	1 (active)	1 (active)	1 (active)	1 (active)	1 (active)	1 (active)	1 (active)	1 (active)	1 (active)	1 (active)	1 (active)
COc1ccc2cc1Oc1ccc(cc1)C[C@H]1c3cc(c(OC)cc3CCN1C)Oc1c(OC)c(OC)cc3c1[C@H](C2)N(C)CC3 [Tetrandrine]	≤ 0.3	1	≤ 0.3	1	≤ 0.3	≤ 0.3	1 (active)	1 (active)	1 (active)	1 (active)	1 (active)	1 (active)	1 (active)	1 (active)	1 (active)	1 (active)	1 (active)	1 (active)	1 (active)	1 (active)
CC(C)(N)c1cc(C(=O)N[C@@H]2CCc3ccc(OC4=C5CCC(=O)N=C5NC=C4)cc3C2)cc(C(F)(F)F)c1 [ML 786 dihydrochloride]	1	1	1	3	1	≤ 0.3	1 (active)	1 (active)	1 (active)	1 (active)	1 (active)	1 (active)	1 (active)	1 (active)	1 (active)	1 (active)	1 (active)	1 (active)	1 (active)	1 (active)
O=C(NC(NC(=S)Nc1ccc(F)c([N+](=O)[O-])c1)C(Cl)(Cl)Cl)C(c1ccccc1)c1ccccc1 (stereo not given)	3	9	3	9	9	9	1 (active)	1 (active)	1 (active)	1 (active)	1 (active)	1 (active)	1 (active)	1 (active)	1 (active)	1 (active)	1 (active)	1 (active)	1 (active)	1 (active)
CCOC(=O)CCNc1cc(N2CCc3ccccc3CC2)nc(-c2ccccn2)n1	3	9	9	3	3	3	1 (active)	1 (active)	1 (active)	1 (active)	1 (active)	1 (active)	1 (active)	1 (active)	1 (active)	1 (active)	1 (active)	1 (active)	1 (active)	1 (active)
Clc1ccc(C2(c3ccc(-c4cn[nH]c4)cc3)CCNCC2)cc1	≤ 0.3	≤ 0.3	≤ 0.3	≤ 0.3	≤ 0.3	≤ 0.3	1 (active)	1 (active)	1 (active)	1 (active)	1 (active)	1 (active)	1 (active)	1 (active)	1 (active)	1 (active)	1 (active)	1 (active)	1 (active)	1 (active)
